# In the supplement of paper PMC10981050:
# Where a name gives a salt, the structure may show the parent alone.
# Tested on: K562
# Assay: cell viability relative to vehicle control; higher = less cytotoxic
# Settings: 10 µM; SRSF2 genotype: SRSF2 wt/wt
# Outline: (§1)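 Mutant clones made by CRISPR editing and their isogenic wild-type counterparts, from four leukaemia lines, were exposed to a single 10 µM dose of each library compound for 48 h. The supernatant was then removed and CellTiter-Glo luminescence was read. Viability was reported as percent of the on-plate vehicle control.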
row,Compound,cell viability
1,COc1nc(C)cnc1NS(=O)(=O)c1cccnc1-c1ccc(-c2nnco2)cc1 [Zibotentan (ZD4054)],98.4%
2,CC(=CCNc1ncnc2nc[nH]c12)CO [Trans-Zeatin],104%
3,CCCCCCCCOc1ccccc1C(=O)Nc1ccc(C(=O)OCC[N+](C)(CC)CC)cc1 [Otilonium Bromide],92.3%
4,CCCCCCCC/C=C\CCCCCCCCCCCC(=O)O [Erucic acid],103%
5,C=C1C(=O)[C@]23[C@H](O)[C@H]1CC[C@H]2[C@@]12CO[C@]3(O)[C@@H](O)[C@@H]1C(C)(C)CC[C@@H]2O [Oridonin (Isodonol)],24.2%

# Tested on: MARIMO
# Assay: as above
# Settings: 10 µM; SRSF2 genotype: SRSF2 P95H/wt
# Outline: as §1
row,Compound,cell viability
1,COc1cc(C=O)c([N+](=O)[O-])cc1OC,95.3%
2,CCOc1ccccc1OCCN[C@H](C)Cc1ccc(OC)c(S(N)(=O)=O)c1 [Tamsulosin hydrochloride],96.9%
3,O=C1CC(=O)c2c(Cl)c(Cl)c(Cl)c(Cl)c21,99.7%
4,CO/N=C(\C(=O)N[C@@H]1C(=O)N2C(C(=O)O)=C(CSC(=O)c3ccco3)CS[C@H]12)c1csc(N)n1 [Ceftiofur hydrochloride],89.1%
5,CC1=CC(=O)CC(C)(C)C1=O [Ketoisophorone],98.3%
6,CO[C@@]12[C@H](COC(N)=O)C3=C(C(=O)C(C)=C(N)C3=O)N1C[C@@H]1N[C@@H]12 [Mitomycin C],5.24%
7,O=c1cc(-c2ccc(O)c(O)c2)oc2cc(O)cc(O)c12 [Luteolin],65.7%
8,Cc1cc(C2CCCCC2)n(O)c(=O)c1 [Ciclopirox ethanolamine],21.4%
9,N[C@@H]1CN(c2c(F)cc3c(=O)c(C(=O)O)cn([C@@H]4C[C@@H]4F)c3c2Cl)CC12CC2 [Sitafloxacin hydrate],104%
10,COCCCN1CCC(NC(=O)c2cc(Cl)c(N)c3c2OCC3)CC1 [Prucalopride],85.9%
11,COc1cc2nc(N3CCCC3)nc(NCCCCCN3CCCC3)c2cc1OC,9.85%
12,O=C(O)c1ccc2c(c1)C(=O)c1ccccc1C2=O [Anthraquinone-2-carboxylic Acid],98%
13,C[C@@H]1O[C@@H]1P(=O)(O)O [fosfomycin tromethamine],109%
14,CCCCCCCCCC[C@H](C(=O)O)[C@]1(C(=O)O)CCC(=O)O1 [Spiculisporic Acid],104%
15,CC1(C)CCC2(C(=O)O)C(O)CC3(C)C(=CCC4C5(C)CC(O)C(O)C(C)(CO)C5CCC43C)C2C1 (stereo not given) [Polygalacic acid],101%
16,"C[C@H]1[C@H](NC(=O)/C(=N\OC(C)(C)C(=O)O)c2csc(N)n2)C(=O)N1S(=O)(=O)O [Aztreonam (Azactam, Cayston)]",96.8%
17,C#C[C@]1(O)CC[C@H]2[C@@H]3CCc4cc(O)ccc4[C@H]3CC[C@@]21C [Ethinyl Estradiol],70.1%
18,CC(C)COc1ccc(CNC(=O)N(Cc2ccc(F)cc2)C2CCN(C)CC2)cc1 [Pimavanserin],2.06%
19,"Oc1cc(O)c2c(c1)OC(c1ccc(O)c(O)c1)C(O)C2 (single isomer, unassigned; (+)) [(+)-Catechin hydrate]",106%
20,Cc1ccc([C@@H]2O[C@H](CO)[C@@H](O)[C@H](O)[C@H]2O)cc1Cc1ccc(-c2ccc(F)cc2)s1 [Canagliflozin],99%

row,Compound,cell viability
1,Nc1ncnc2c1c(-c1cnc3[nH]ccc3c1)nn2C1CCCC1,27.8%
2,COc1ccc(-c2oc3c(CC=C(C)C)c(O)cc(O)c3c(=O)c2O[C@@H]2O[C@@H](C)[C@H](O)[C@@H](O)[C@H]2O)cc1 [Baohuoside I],94.6%
3,OC1CCC(Oc2cccc3cnc(Nc4ccc5nc[nH]c5c4)nc23)CC1 (stereo not given),11.5%
4,CC(C)(C)c1[nH]cnc1/C=c1\[nH]c(=O)/c(=C/c2ccccc2)[nH]c1=O [NPI-2358 (Plinabulin)],7.45%
5,CN(C)C(=O)c1ccc(S(=O)(=O)c2ccc(NC(=O)C(C)(O)C(F)(F)F)c(Cl)c2)cc1 (stereo not given),60.1%
6,CN(C)C(=O)COC(=O)Cc1ccc(OC(=O)c2ccc(NC(=N)N)cc2)cc1 [Camostat Mesilate (FOY-305)],108%
7,C[C@@H]1COC(Nc2ccc3ncnc(Nc4ccc(OCc5nccs5)c(Cl)c4)c3c2)=N1 [Varlitinib],89.2%
8,CCOC(=O)[C@H](CCc1ccccc1)N[C@H]1CS[C@H](c2cccs2)CN(CC(=O)O)C1=O [Temocapril HCl],101%
9,Nc1ccn([C@H]2CC[C@@H](CO)O2)c(=O)n1 [Zalcitabine],107%
10,OCCOCCN1CCN(Cc2cccc(Oc3ccccc3)c2)CC1,90%
11,CC(C)[C@H]1CC[C@H](C(=O)N[C@H](Cc2ccccc2)C(=O)O)CC1 [Nateglinide (Starlix)],97.8%
12,Nc1ccc(O)c(C(=O)O)c1 [Mesalamine (Lialda)],89.8%
13,NCCCCCN [Cadaverine],100%
14,CN[C@@H](C)C(=O)N[C@H](C(=O)N1CCC[C@H]1c1nc(C(=O)c2ccc(F)cc2)cs1)C1CCCCC1,70.1%
15,Nc1[nH]c(=O)ncc1Br [5-Bromocytosine],101%
16,COc1nc(C)cnc1NS(=O)(=O)c1cccnc1-c1ccc(-c2nnco2)cc1 [Zibotentan (ZD4054)],99%
17,CC(=CCNc1ncnc2nc[nH]c12)CO [Trans-Zeatin],99%
18,CCCCCCCCOc1ccccc1C(=O)Nc1ccc(C(=O)OCC[N+](C)(CC)CC)cc1 [Otilonium Bromide],84.9%
19,CCCCCCCC/C=C\CCCCCCCCCCCC(=O)O [Erucic acid],101%
20,C=C1C(=O)[C@]23[C@H](O)[C@H]1CC[C@H]2[C@@]12CO[C@]3(O)[C@@H](O)[C@@H]1C(C)(C)CC[C@@H]2O [Oridonin (Isodonol)],37.5%
